This is part of a sample that, as a whole, favours compounds with a hit. Of some 79,000 tested, about 15% had one in any assay. Values without a mark were called inactive. Calls of active or inactive are those of the source. No stated cut-off is given here; in the data, active means growth inhibition above about 70%; inactive means the rest.
Experiments:
[1] = NCI Yeast Anticancer Drug Screen. Data for the rad50 strain (AID 155);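 further: 0% = growth of vehicle-only cultures of the same strain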; conditions: S. cerevisiae rad50 strain growth inhibition; at 50.0 µM; stronger effect = higher value
How it was run: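 Inhibition values express reduced yeast growth in compound-treated cultures relative to vehicle-treated controls.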

[2] = NCI Yeast Anticancer Drug Screen. Data for the mec2-1 strain (AID 157); conditions: S. cerevisiae mec2-1 strain, at 50.0 µM, stronger effect = higher value
How it was run: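 Yeast mec2-1 mutant treated with compound. Readout: growth inhibition vs vehicle controls.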

[3] = NCI Yeast Anticancer Drug Screen. Data for the sgs1 mgt1 strain (AID 161);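 further: 0% = growth of cultures given vehicle only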; conditions: S. cerevisiae sgs1 mgt1 strain, at 50.0 µM, stronger effect = higher value
How it was run: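 Read-out: growth inhibition vs vehicle controls. Cells: mutant yeast strain deficient in DNA damage repair.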

[4] = NCI Yeast Anticancer Drug Screen. Data for the cln2 rad14 strain (AID 165);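 further: 0% = growth equal to vehicle treated cultures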; conditions: S. cerevisiae cln2 rad14 strain, at 50.0 µM, stronger effect = higher value
How it was run: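 cln2 rad14 yeast strain; compound exposure; growth inhibition read vs vehicle controls.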

[5] = NCI Yeast Anticancer Drug Screen. Data for the bub3 strain (AID 167); conditions: S. cerevisiae bub3 mutant strain, at 50.0 µM, stronger effect = higher value
How it was run: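 Steps: expose the mutant yeast strain to compound; grow alongside vehicle-treated cultures; measure growth; express inhibition against the vehicle cultures.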

[6] = NCI Yeast Anticancer Drug Screen. Data for the mlh1 rad18 strain (AID 175); conditions: S. cerevisiae mlh1 rad18 strain growth inhibition; at 50.0 µM; stronger effect = higher value
How it was run: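 Yeast w/ defined DNA-repair lesions; compound exposure; growth vs vehicle controls → % inhibition.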

| Structure (SMILES) | growth inhibition [1] [%] | growth inhibition [2] | growth inhibition [3] | growth inhibition [4] | growth inhibition [5] [%] | growth inhibition [6] |
| --- | --- | --- | --- | --- | --- | --- |
| OCC1CCC(O)C(CO)N1 (centres undefined) | -6.65 | -29.6% | -22.7% | 8.85% | -16.2 | -15.8% |
| C=CCOc1ccc(Cl)cc1Cl | 1.65 | -4.4% | -0.45% | 4.6% | 6.65 | -1.75% |
| CC(C)NC(=O)OCc1c(COC(=O)NC(C)C)c(-c2ccc(Cl)cc2)n2c1CCC2 | -29.6 | -23.7% | -26.1% | 9.25% | -6.75 | -24.4% |
| COc1cccc(C(=O)NNC(=O)c2cccc3ccccc23)c1 | -47.2 | -59.1% | -26.8% | -10.4% | -34.2 | -20.9% |
| NC(CSSCC(N)C(=O)O)C(=O)O (centres undefined) | -11.6 | -20% | 1.35% | 4% | -20.9 | -2.05% |
| Cc1ccnc(Nc2nc3ccccc3[nH]2)n1 | 7.1 | -10.9% | 4.5% | 14.1% | 8.6 | 8.85% |
| O=CNCCc1ccccc1 | 7.25 | -9.05% | 6.85% | 5% | 6.3 | 2.35% |
| Cc1ccc(N2C(=O)c3cccc4c(N)c(S(=O)(=O)O)cc(c34)C2=O)cc1 | -33.5 | -18.2% | -24.7% | -6.8% | -13.7 | -28.4% |
| O=S(=O)(OCCOS(=O)(=O)c1ccccc1)c1ccccc1 | 31.9 | 1.45% | -0.9% | -27.9% | -9.1 | 50.7% |
| Cc1cc2c3ccc(C)[n+](C)c3ccc2n1C | -4.3 | 5.9% | 10.6% | -66.6% | 7.65 | -5.25% |
| CC(=O)N(C(C)=O)c1ccc(C)cc1 | -13.7 | -18.9% | -14.7% | -9.75% | -11.2 | -13.9% |
| CCC(/C=C\C(C)=O)CC | -28.3 | -25.2% | -27.6% | 5.35% | -10.6 | -12.8% |
| CCC1CCC(C)NC1 (centres undefined) | 26.4 | 2.75% | 17.2% | 23.6% | -7.05 | 21.8% |
| Cc1ccc[n+](CCC(N)=O)c1 | -18.4 | -41.4% | -10.8% | 1.2% | -16.1 | -6.75% |
| CC(=O)c1cccc(N(C)S(=O)(=O)c2ccc(C)cc2)c1 | 47.6 | 7.1% | 21.8% | -31.2% | 45.1 | 37.9% |
| C=CC1=NC(C)(C)CC(C)O1 (centres undefined) | 8 | -15.2% | 9.75% | 25.4% | 11.5 | 9.75% |
| CC1(C)OC2C(CO)OC(n3ccc(=O)[nH]c3=O)C2O1 (centres undefined) | 1.9 | 0.9% | -12.3% | -7.3% | 10.5 | -4.35% |
| O=S(=O)(O)c1cccnc1 | 12.4 | 6% | 10.7% | -11.6% | -2.25 | 15.8% |
| Cc1ccc([N+](=O)[O-])c(C)n1 | 19.1 | -23.1% | 6.2% | 27.1% | -4.4 | 23.4% |
| Nc1ncnc2c1ncn2C1OC(CO)C2OC21 (centres undefined) | -12.6 | -7.85% | 2.05% | 12.5% | -5.95 | -30.4% |
| O=Cc1c(O)c2ccccc2[nH]c1=O | -0.95 | 1.35% | -1.55% | 9.5% | 4.2 | 3.85% |
| C=COC(=O)CCOCC(CC)CCCC (centres undefined) | -6.1 | -15.1% | 8.95% | -6.2% | -4.55 | -6.55% |

| Structure (SMILES) | growth inhibition [1] [%] | growth inhibition [2] | growth inhibition [3] | growth inhibition [4] | growth inhibition [5] [%] | growth inhibition [6] |
| --- | --- | --- | --- | --- | --- | --- |
| ON1CCCC1 | -1.35 | -4.15% | -8.9% | -6.6% | 6.4 | 1.5% |
| CC(=O)Nc1ccc(O)c(C)c1 | 10.8 | 3.35% | -25.8% | -21.8% | -14.8 | -1.1% |
| O=C1NC(=O)C(c2ccccc2)O1 (centres undefined) | -3.9 | -12.1% | 1.15% | 14.7% | 18.8 | 10.8% |
| OCCNc1ccccc1 | 31.9 | 11.4% | 2.75% | 11.1% | 6.3 | 9.7% |
| CN1C(=O)NC(c2ccc(Cl)cc2)(c2ccc(Cl)cc2)C1=O | 44.9 | 11.1% | -23% | -11.9% | -8 | 91% (active) |
| Cc1cccnc1NC1OC(=O)c2ccccc21 (centres undefined) | -22.1 | -4.4% | -16.6% | 2.05% | -9.25 | -9.65% |
| C[n+]1c(/C=C\C=C\N2CCCCC2)sc2ccccc21 | 28.7 | 14.6% | 34.4% | 2.45% | 31.6 | 27.9% |
| CC1CCC(C)(C)c2ccccc21 (centres undefined) | 2.65 | -7.25% | -2.5% | -2.5% | -7.75 | 2.3% |
| CCN(Cc1ccc(Cl)c(Cl)c1)c1ccc2nc(N)nc(N)c2c1C | 40 | 84.6% (active) | 50.9% | 40.3% | 6.15 | 29.9% |
| CCNCC(C)(C)O | 7.7 | -3.8% | 5.5% | 8.35% | -0.5 | 27.8% |
| Cc1onc(-c2c(F)cccc2Cl)c1-c1ncc(-c2ccc(Br)cc2)o1 | -13.4 | -15.9% | -9.75% | 9.45% | -15.5 | 9.7% |
| CCOC(C=O)OCC | 0.6 | 6% | 4.35% | -9% | -4.3 | -10.9% |
| CCNc1ncnc2[nH]ncc12 | -8.2 | -6.45% | -5.6% | -13.8% | 3.9 | -5.3% |
| Cc1cc(C(=O)c2ccccc2)cc(C)c1O | 12.2 | -3.35% | 12.8% | 5.2% | -0.4 | 30.4% |
| CN1CCN(C(=S)S)CC1 | 0.3 | -2.5% | 4.75% | 2.15% | 3.5 | 5.15% |
| COc1cc(CC#N)c([N+](=O)[O-])cc1OC | -3.15 | -22.1% | -12.8% | -39% | -14.2 | 0.4% |
| O=C(O)Cc1cccc2ccccc12 | 19.2 | -7.55% | 2.65% | 0.05% | -9.65 | -0.55% |
| C=CCS(C)(=O)=O | -13.8 | -18.6% | -11.8% | 5.7% | -0.8 | -3.65% |
| COC1=C(OC)C(=O)C(SC/C=C(\C)CCCC(C)CCCC(C)CCCC(C)C)=CC1=O (centres undefined) | -31.8 | -24.4% | -43.5% | 16.6% | -52.6 | -61.1% |
| O=[N+]([O-])c1ccc(-c2nc(N(CCO)CCO)c3ccccc3n2)o1 | 41.8 | 69.8% | 88.8% (active) | 72.5% (active) | 25.1 | 66.8% |
| Cc1ccc(C2CCCCC2)cc1Br | 5.7 | 4.25% | 4.4% | 3.15% | 9.45 | 28.3% |
| CC(C)c1ccc(C(=O)OCCCl)cc1 | 29.7 | 9% | 6.6% | -3.05% | -4.2 | 23.8% |

From PubChem BioAssay (NCI)
